{"source": "PubChem BioAssay (NCATS)", "key": {"[1]": {"target": "Peroxisome proliferator-activated receptor gamma (Homo sapiens) (UniProt P37231)", "sequence (P37231 whole entry, looked up)": "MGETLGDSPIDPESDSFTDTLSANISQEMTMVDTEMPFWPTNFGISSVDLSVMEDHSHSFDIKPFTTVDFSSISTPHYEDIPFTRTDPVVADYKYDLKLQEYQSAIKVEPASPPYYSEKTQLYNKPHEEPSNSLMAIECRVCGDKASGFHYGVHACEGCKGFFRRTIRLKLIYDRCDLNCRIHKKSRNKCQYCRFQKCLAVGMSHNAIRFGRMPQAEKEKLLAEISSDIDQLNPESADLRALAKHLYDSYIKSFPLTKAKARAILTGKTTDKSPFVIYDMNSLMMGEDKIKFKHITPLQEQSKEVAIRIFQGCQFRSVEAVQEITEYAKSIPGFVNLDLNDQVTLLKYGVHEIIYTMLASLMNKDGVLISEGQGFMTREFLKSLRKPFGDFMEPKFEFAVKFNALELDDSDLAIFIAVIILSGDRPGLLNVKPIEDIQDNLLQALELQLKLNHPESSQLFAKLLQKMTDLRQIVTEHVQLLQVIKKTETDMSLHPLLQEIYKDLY", "assay": "qHTS assay for small molecule antagonists of peroxisome proliferator-activated receptor gamma signaling (AID 588537; active = well fitted inhibition curve with a large enough effect in the signal ratio, with a control signal flat, not every such curve was filed as active; the % refers to the signal ratio; note: potency is the fitted concentration of half-maximal effect)", "conditions": "HEK293 PPARg-UAS-bla, beta-lactamase ratio, antagonist mode; series mostly up to 76.8 µM", "procedure,_shortened": "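Compounds are tested as concentration series for inhibition of rosiglitazone-driven (50 nM) reporter expression in GeneBLAzer PPAR-gamma-UAS-bla HEK293 cells. After 16 h at 37 C, CCF4 substrate is added for 2 h at room temperature and blue/green fluorescence is measured.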"}, "[2]": {"target": "Thyroid hormone receptor beta (Homo sapiens) (UniProt P10828)", "sequence (P10828 whole entry, looked up)": "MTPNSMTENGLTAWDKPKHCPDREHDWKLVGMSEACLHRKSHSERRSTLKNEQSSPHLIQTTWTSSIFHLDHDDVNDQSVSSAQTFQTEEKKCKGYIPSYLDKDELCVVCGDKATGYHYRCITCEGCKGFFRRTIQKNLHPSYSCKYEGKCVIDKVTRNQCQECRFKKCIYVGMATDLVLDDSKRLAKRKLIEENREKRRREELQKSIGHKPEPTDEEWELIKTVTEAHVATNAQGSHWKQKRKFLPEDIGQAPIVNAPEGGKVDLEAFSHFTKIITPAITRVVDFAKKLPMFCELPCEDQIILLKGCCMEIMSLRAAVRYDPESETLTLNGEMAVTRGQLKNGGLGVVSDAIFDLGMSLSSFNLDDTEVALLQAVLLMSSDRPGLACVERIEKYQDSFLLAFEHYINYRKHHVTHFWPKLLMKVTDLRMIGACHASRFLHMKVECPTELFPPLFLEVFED", "assay": "qHTS assay for small molecule antagonists of thyroid hormone receptor beta signaling (AID 588547; active = well fitted inhibition curve with a large enough effect in the signal ratio, with a control signal flat, not every such curve was filed as active; the % refers to the signal ratio; note: % is set by controls: 0 for no effect and ±100 for the full control effect)", "conditions": "TR-UAS-bla HEK293, beta-lactamase ratio, antagonist mode, 18 h", "procedure,_shortened": "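TR-UAS-bla GripTite HEK293 cells in 2% charcoal/dextran FBS medium were preincubated 4 h at 37 C, given compound (0.59 nM to 92 uM) plus 0.4 nM T3 (final) for 18 h, then CCF4 for 2 h at RT; Hill fit gave IC50.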"}, "[3]": {"target": "Vitamin D3 receptor (Homo sapiens) (UniProt P11473)", "sequence (P11473 whole entry, looked up)": "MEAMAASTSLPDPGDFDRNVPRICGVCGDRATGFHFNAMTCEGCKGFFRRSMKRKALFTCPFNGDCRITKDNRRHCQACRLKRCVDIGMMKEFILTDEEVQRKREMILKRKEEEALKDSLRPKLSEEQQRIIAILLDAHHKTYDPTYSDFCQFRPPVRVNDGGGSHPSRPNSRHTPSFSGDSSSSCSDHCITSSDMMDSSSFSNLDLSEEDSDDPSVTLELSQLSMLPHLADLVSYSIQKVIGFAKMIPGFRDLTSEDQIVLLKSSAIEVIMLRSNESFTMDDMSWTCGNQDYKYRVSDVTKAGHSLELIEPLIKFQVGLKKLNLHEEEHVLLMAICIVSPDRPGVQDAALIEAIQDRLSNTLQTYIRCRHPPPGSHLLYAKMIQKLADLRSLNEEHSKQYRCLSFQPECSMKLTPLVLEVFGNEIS", "assay": "qHTS for Inhibitors of the vitamin D receptor (VDR): Hit Validation in Primary Screen (AID 602199); note: potency is the fitted concentration of half-maximal effect", "conditions": "VDR-coactivator inhibition assay, qHTS confirmation", "procedure,_shortened": "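Fluorescence polarization assay of VDR binding to Alexa 647-labelled SRC2-3 coactivator peptide: 800nM VDR with 5uM LG19078 agonist, compounds, 2 h at room temperature, read Ex 620 nm/Em 688 nm.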"}, "[4]": {"assay": "qHTS for Inhibitors of the vitamin D receptor (VDR): Hit Validation using a Texas Red Assay (AID 602201); note: potency is the fitted concentration of half-maximal effect", "conditions": "VDR coregulator binding, Texas Red fluorescence polarization, agonist-bound VDR ligand-binding domain; series mostly up to 57.1 µM", "procedure,_shortened": "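Fluorescence polarization (Ex 595/Em 615 nm) of Texas Red (7 nM) with 1.5 uM VDR-LBD and LG19078 (final concentrations). Compounds were incubated for 2 hours at room temperature.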"}, "[5]": {"assay": "qHTS assay for small molecule agonists of the antioxidant response element (ARE) signaling pathway (AID 651741; active = well fitted activation curve with a large enough effect in the signal ratio; the % refers to the signal ratio; note: potency is the fitted concentration of half-maximal effect; for activation: % of control where 0% means no effect)", "conditions": "HepG2 ARE-bla reporter, beta-lactamase FRET ratio, 16 h; series mostly up to 96 µM", "procedure,_shortened": "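Reporter: beta-lactamase under ARE, stably in HepG2. Exposure: 16 h, 37 C, compounds delivered in DMSO by pin tool after 5 h cell preincubation. Readout: FRET substrate fluorescence after 2 h at RT.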"}, "[6]": {"target": "Peroxisome proliferator-activated receptor gamma (Homo sapiens) (UniProt P37231)", "assay": "qHTS assay for small molecule agonists of peroxisome proliferator-activated receptor gamma signaling (AID 588536; active = well fitted curve in the direction sought with a large enough effect in the signal ratio, with a control signal flat, not every such curve was filed as active; the % refers to the signal ratio;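 note: 0% = DMSO basal wells and 100% = rosiglitazone at 2 µM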)", "conditions": "HEK293 PPARg-UAS-bla, beta-lactamase ratio, 16 h, percent of rosiglitazone response, DMSO as zero; series mostly up to 76.7 µM", "procedure,_shortened": "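Cells were plated and held 6–6.5 h at 37 C, then compounds were added as a titration series. After a further 16 h, CCF4 dye was loaded for 2 h at room temperature and emission at 460/530 nm recorded.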"}}, "note": "Records with an inconclusive call do not appear. The list shows a part of the results. Calls of active or inactive are those of the source. Unless noted, calls come from the whole dose curve; as a rule, active = well fitted curve in the direction sought with a large enough effect; inconclusive = small, poorly fitted or top-dose-only effect, or another doubt; inactive = no such curve, though single readings can be large; an effect the other way counts as inactive or inconclusive.", "data": [{"molecule": "CC1(C)C(=O)N(Br)C(=O)N1Cl", "values": [{"measurement": "Potency", "setting": "[1]", "value": "inactive"}, {"measurement": "activity change % (negative = inhibition)", "setting": "[2]", "value": "-12% (inactive)"}]}, {"molecule": "O=C(Nc1nc(-c2ccncc2)cs1)C1COc2ccccc2O1", "note": "(configuration not stated)", "values": [{"measurement": "Potency", "setting": "[3]", "value": "2.82 µM (active)"}, {"measurement": "Potency", "setting": "[4]", "value": "7.08 µM (active)"}]}, {"molecule": "Cc1nc(-c2ccccc2)sc1C(=O)/C=C/c1ccccc1", "values": [{"measurement": "Potency", "setting": "[3]", "value": "16.8 µM (active)"}]}, {"molecule": "O=C(Nc1ccccc1)c1cc(Cl)ccc1O", "values": [{"measurement": "Potency", "setting": "[5]", "value": "5.45 µM (active)"}]}, {"molecule": "CC1CCN(C(=S)c2ccc(-c3ccc(Cl)cc3Cl)o2)CC1", "values": [{"measurement": "Potency", "setting": "[3]", "value": "21.2 µM (active)"}]}, {"molecule": "O=C(CCN1CCc2ccccc2C(O)(c2ccccc2)C1)c1ccc2c(c1)OCCO2", "note": "(configuration not stated)", "values": [{"measurement": "Potency", "setting": "[3]", "value": "10.6 µM (active)"}, {"measurement": "Potency", "setting": "[4]", "value": "inactive"}]}, {"molecule": "O=C(/C=C/c1ccc(Cl)cc1Cl)c1cccnc1", "values": [{"measurement": "Potency", "setting": "[3]", "value": "9.47 µM (active)"}]}, {"molecule": "O=C(/C=C/c1ccccc1)c1ccccc1O", "values": [{"measurement": "Potency", "setting": "[3]", "value": "23.8 µM (active)"}]}, {"molecule": "CCCC/C=C\\CCCCCCCCCC=O", "values": [{"measurement": "outcome", "setting": "[6]", "value": "inactive"}, {"measurement": "Potency", "setting": "[5]", "value": "inactive"}]}, {"molecule": "Cc1ccc(O)c(NC(=O)CCS(=O)(=O)c2nc(-c3ccc4c(c3)OCO4)cc(C(F)(F)F)n2)c1", "values": [{"measurement": "Potency", "setting": "[3]", "value": "14.1 µM (active)"}, {"measurement": "Potency", "setting": "[4]", "value": "28.2 µM (active)"}]}, {"molecule": "c1ccc2c(C[n+]3csc4ccccc43)cccc2c1", "values": [{"measurement": "Potency", "setting": "[3]", "value": "5.62 µM (active)"}, {"measurement": "Potency", "setting": "[4]", "value": "10 µM (active)"}]}, {"molecule": "CN(C)c1ccc(C(c2ccccc2)c2ccc(N(C)C)cc2)cc1", "values": [{"measurement": "activity change % (negative = inhibition)", "setting": "[2]", "value": "13.2% (inactive)"}]}, {"molecule": "O=[N+]([O-])c1c(NCCO)cc(Sc2nc3ccccc3s2)c2nonc12", "values": [{"measurement": "Potency", "setting": "[3]", "value": "3.36 µM (active)"}]}, {"molecule": "O=C(O)C1(C(=O)Nc2ccc(Cl)cc2Cl)CC1", "values": [{"measurement": "Potency", "setting": "[1]", "value": "44.7 µM (active)"}]}, {"molecule": "O=C1C=C(c2ccc(Cl)cc2)C(=O)N1Nc1ccccc1", "values": [{"measurement": "Potency", "setting": "[3]", "value": "2.99 µM (active)"}]}, {"molecule": "C=CC(=O)OCCOCC(CC)(COCCOC(=O)C=C)COCCOC(=O)C=C", "values": [{"measurement": "Potency", "setting": "[5]", "value": "30.6 µM (active)"}]}, {"molecule": "CCCOC(=O)NCCCN(C)C", "values": [{"measurement": "outcome", "setting": "[6]", "value": "inactive"}, {"measurement": "Potency", "setting": "[1]", "value": "inactive"}, {"measurement": "activity change % (negative = inhibition)", "setting": "[2]", "value": "1.87% (inactive)"}, {"measurement": "Potency", "setting": "[5]", "value": "inactive"}]}, {"molecule": "C=CCOc1ccc(/C=C2/C(=O)ON=C2C)cc1OCC", "values": [{"measurement": "Potency", "setting": "[3]", "value": "10.6 µM (active)"}]}, {"molecule": "Cc1cccc(CS(=O)(=O)c2ncc(Cl)c(C(=O)Nc3ccc(F)cc3)n2)c1", "values": [{"measurement": "Potency", "setting": "[3]", "value": "3.36 µM (active)"}]}, {"molecule": "COc1ccc(CS(=O)/C(Cl)=C(/Cl)C(=O)Nc2ccc(OC)nc2)cc1", "note": "(configuration not stated)", "values": [{"measurement": "Potency", "setting": "[3]", "value": "5.97 µM (active)"}]}, {"molecule": "c1cc2ccc3ccc4ccc5cccc6c(c1)c2c3c4c56", "values": [{"measurement": "Potency", "setting": "[5]", "value": "21.7 µM (active)"}]}, {"molecule": "O=c1[nH]c(/C=C\\c2cccc(C(F)(F)F)c2)nc(O)c1[N+](=O)[O-]", "values": [{"measurement": "Potency", "setting": "[3]", "value": "18.9 µM (active)"}]}, {"molecule": "CCOc1ccc(N(Cc2ccccc2)C(=O)c2nc(S(C)(=O)=O)ncc2Cl)cc1", "values": [{"measurement": "Potency", "setting": "[3]", "value": "4.47 µM (active)"}]}, {"molecule": "CCOC(=O)N1CCN(C(c2cccnc2)c2ccc3cccnc3c2O)CC1", "note": "(configuration not stated)", "values": [{"measurement": "Potency", "setting": "[3]", "value": "7.52 µM (active)"}]}, {"molecule": "CSc1nnc(NC(=O)c2nc(S(=O)(=O)Cc3ccc(C)cc3)ncc2Cl)s1", "values": [{"measurement": "Potency", "setting": "[3]", "value": "7.52 µM (active)"}, {"measurement": "Potency", "setting": "[4]", "value": "inactive"}]}, {"molecule": "COC(=O)c1sc(-c2ccc(C(C)(C)C)cc2)cc1NC(=O)/C=C/C(=O)O", "values": [{"measurement": "Potency", "setting": "[3]", "value": "11.9 µM (active)"}]}, {"molecule": "CCOC(=O)c1sc(NC(=O)CSc2nc(C)cc(C(F)(F)F)n2)c(C#N)c1C", "values": [{"measurement": "Potency", "setting": "[3]", "value": "11.9 µM (active)"}]}, {"molecule": "CCN(Cc1c(F)cccc1Cl)c1c([N+](=O)[O-])cc(C(F)(F)F)cc1[N+](=O)[O-]", "values": [{"measurement": "outcome", "setting": "[6]", "value": "inactive"}, {"measurement": "Potency", "setting": "[1]", "value": "inactive"}, {"measurement": "activity change % (negative = inhibition)", "setting": "[2]", "value": "-17.5% (inactive)"}]}, {"molecule": "CCNc1nc(N)nc(Cl)n1", "values": [{"measurement": "activity change % (negative = inhibition)", "setting": "[2]", "value": "-8.97% (inactive)"}, {"measurement": "Potency", "setting": "[5]", "value": "inactive"}]}, {"molecule": "CC[C@H]1O[C@]2(CC[C@@H]1C)C[C@@H]1C[C@@H](C/C=C(\\C)C[C@@H](C)/C=C/C=C3CO[C@@H]4[C@H](O)C(C)=C[C@@H](C(=O)O1)[C@]34O)O2", "values": [{"measurement": "Potency", "setting": "[1]", "value": "22.4 µM (active)"}]}, {"molecule": "O=[N+]([O-])/C=C/c1ccc2c(ccn2Cc2ccccc2)c1", "values": [{"measurement": "Potency", "setting": "[3]", "value": "6.7 µM (active)"}]}, {"molecule": "O=c1cc(CO)oc(C(Nc2cccc(C(F)(F)F)c2)c2ccccn2)c1O", "note": "(configuration not stated)", "values": [{"measurement": "Potency", "setting": "[3]", "value": "16.8 µM (active)"}, {"measurement": "Potency", "setting": "[4]", "value": "inactive"}]}, {"molecule": "Cc1ccc(-c2nc3ccccn3c2Nc2c(C)cccc2C)o1", "values": [{"measurement": "Potency", "setting": "[3]", "value": "17.8 µM (active)"}]}]}
